Experimental data from PubChem BioAssay AID1159580 (chemical genetic matrix, 2015).
The whole screen tested about 5,500 compounds, of which about 2,000 (36%) were called active. Another 18% or so got no clear call; they are omitted. No stated cut-off is given here; in the data, active means normalized growth mostly below about 0.91 (no sharp cut-off); inconclusive means no clear call, values can overlap the other calls; inactive means mostly above about 0.92. The list shows a part of the results.

Assay: chemical genetic growth profiling, strain panel (AID 1159580);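 further: tested at 20 µM; growth read once vehicle control cultures reached saturation at 30 °C; 1 = growth at the plate median or of vehicle wells; lower values mean less growth of the strain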
Conditions: S. cerevisiae deletion strains, growth OD
[1] = locus YAL040C, strain CLN3, active compounds read low
[2] = locus YCL061C, strain MRC1 (second series), active compounds read low
[3] = locus YDR363W, strain ESC2, active compounds read low
[4] = locus YER002W, strain NOP16, active compounds read low
[5] = locus YNL175C, strain NOP13, active compounds read low
[6] = locus YNL197C, strain WHI3, active compounds read low
[7] = locus YNL224C, strain SQS1, active compounds read low
[8] = locus YOR083W, strain WHI5 (second series), active compounds read low
[9] = locus YPL241C, strain CIN2, active compounds read low

Measured: normalized growth

COc1ccccc1CNCCCCCCNCCCCCCCCNCCCCCCNCc1ccccc1OC
inactive: [1] 1.01 | [2] 0.96 | [3] 0.906 | [4] 1.03 | locus YNL153C, strain GIM3, active compounds read low 0.942 | [5] 0.992 | [6] 1.03 | [7] 1.03 | [8] 0.875 | [9] 0.96

CC(C(=O)O)c1ccc(CC2CCCC2=O)cc1 (stereo not drawn)
inactive: locus YAL013W, strain DEP1, active compounds read low 0.985 | [1] 0.995 | [2] 1 | [3] 1 | [4] 0.988 | locus YGR078C, strain PAC10, active compounds read low 1.02 | locus YGR229C, strain SMI1, active compounds read low 1.01 | locus YJR075W, strain HOC1, active compounds read low 1.01 | locus YMR263W, strain SAP30, active compounds read low 1 | locus YMR307W, strain GAS1, active compounds read low 0.999 | locus YNL128W, strain TEP1, active compounds read low 0.976 | [5] 1.01 | [6] 1.02 | [7] 0.979 | locus YNL322C, strain KRE1, active compounds read low 1.01 | [8] 0.981 | locus YPL055C, strain LGE1, active compounds read low 0.974 | [9] 1.01
